Several values for one entry are separate records, joined by “and”; a condition that tells them apart may be missing. Equal entries are not always repeated. Records with an inconclusive call do not appear. A call without a number means that no potency is given here. The source holds several records for some structures; these can differ, active in one and inactive in another. Activity calls are given as the source filed them. Calls come from the whole dose curve; as a rule, active = well fitted inhibition curve with a large enough effect in the repeat runs; inconclusive = weak or mixed curves, or effect the other way; inactive = no such curve, though single readings can be large or run the other way.
Assay: qHTS assay to identify small molecule antagonists of the retinoic acid receptor (RAR) signaling pathway (AID 1159552; note: nearly all actives have a fitted effect of over 50% in size)
Conditions: C3RL4 RARE luciferase reporter, retinol-stimulated, 6 h; series mostly up to 92.4 µM
Source text: National Center for Advancing Translational Sciences [NCATS]
NIH Chemical Genomics Center [NCGC]
U.S. Environmental Protection Agency [EPA]
National Institutes of Environmental Health Sciences [NIEHS]
National Toxicology Program [NTP]
U.S. Food and Drug Administration [FDA]
All-trans Retinoic acid (atRA) is the potent natural metabolite of retinol and plays an important role in normal embryonic development and maintenance of cellular phenotype in adult animals. atRA is the activating ligand for the retinoic acid receptors (RARs) which form heterodimers with retinoid X receptors (RXRs) on the retinoic acid response element (RARE). Through activation of the RAR/RXRs nuclear receptors, atRA regulates the transcription of a large number of protein-coding genes and regulatory RNAs. Intracellular levels of atRA are controlled by the retinol signaling pathway (RSP) that regulates the biosynthesis and catabolism of atRA to maintain physiological levels. Chemicals that interfere with the RSP can cause abnormal intracellular levels of atRA and therefore are potential developmental toxicants. To assess compounds for the potential adverse effect on embryonic development through interfering with retinol signaling, a cell-based RARE luciferase reporter gene assay was used. C3RL4 cell line (OARSA/CFSAN/FDA, Laurel, MD) was used to screen Tox21 10K compound library for identifying inhibitors of the RSP.
Tox21 Assay Protocol Summary:
C3RL4 cells were seeded at 1,000/well in 4 uL of assay medium into white solid 1,536-well tissue culture plates (Greiner Bio-One North America Inc. Monroe, NC) using a Multidrop Combi (Thermo Scientific, Waltham, MA) dispenser. After incubation at 37 C and 5% CO2 for an overnight, 23 nL of compounds dissolved in DMSO, positive control or DMSO only were transferred by a Pintool station (Kalypsys, San Diego, CA). One ul of 1 uM (final concentration) of Retinol was added right after the compound addition by using a Flying Reagent Dispenser (FRD) (Aurora Discovery, San Diego, CA). After 6 hr incubation at 37 C and 5% CO2, 5 uL of Amplite Luciferase reagent (AAT Bioquest Inc. Sunnyvale, CA) was added to each assay plate using an FRD. Luminescence was quantified on a ViewLux plate reader (PerkinElmer, Waltham, MA) after 30 min incubation at room temperature.
In the case of CN(C(=O)c1c(O)c2ccccc2n(C)c1=O)c1ccccc1, the Potency is reported as “inactive”.
With COc1ccccc1OCC(O)CN1CCN(CC(=O)Nc2c(C)cccc2C)CC1 (stereo not given) the Potency was “inactive”.
In the case of C[N+](C)(C)CC(O)CC(=O)[O-] (stereo not given), the Potency is reported as “inactive”.
In the case of Cc1c(O)cccc1O, the Potency is reported as “inactive”.
With Cc1cccc(C)c1NC(=O)C(C)N (stereo not given) the Potency was “inactive”.
For CC(C(=O)O)c1ccc(CC2CCCC2=O)cc1 (stereo not given), the Potency was “inactive”.
With C[N+](C)(C)CCCCCC[N+](C)(C)C the Potency was “inactive and 16.8 µM (active)”.
In the case of N=C(N)c1ccc2cc(OC(=O)c3ccc(N=C(N)N)cc3)ccc2c1, the Potency is reported as “inactive”.
With CCCCC/C=C\CCC=O the Potency was “inactive”.
In the case of O=C1CCCN1C1CCCCC1, the Potency is reported as “inactive”.
In the case of Nc1c[n+](N2CCOCC2)no1, the Potency is reported as “inactive”.
With CCCCCCCCCCCCCC=O the activity, negative = inhibition was -4.55% [at 8.39 µM] (inactive).
With NC(=O)COCCN1CCN(C(c2ccccc2)c2ccc(Cl)cc2)CC1 (stereo not given) the Potency was “inactive”.
For CCCCCCCCS(=O)(=O)Cl, the Potency was “inactive”.
In the case of CCOc1ccc(C(=O)OCCN(CC)CC)cc1, the Potency is reported as “inactive”.
For CC(C)=CCCC(C)CC(=O)O (stereo not given), the Potency was “inactive”.
In the case of CCOC(=O)c1c(C)n(C)c2ccc(O)cc12, the Potency is reported as “inactive”.
In the case of c1cnc(N2CCN(Cc3ccc4c(c3)OCO4)CC2)nc1, the Potency is reported as “inactive”.
With CCCCCOC(=O)CCCCC the Potency was “inactive”.
With COC(=O)c1cc(C(=O)OC)cc(S(=O)(=O)O)c1 the Potency was “inactive”.
With COC(=O)C1=C(C)NC(C)=C(C(=O)OC)C1c1ccccc1[N+](=O)[O-] the Potency was “inactive”.
In the case of COCCCOCCCOC, the Potency is reported as “inactive”.
For CCN(CC)CCOCCOC(=O)C1(c2ccccc2)CCCC1, the Potency was “inactive”.
In the case of CC(=O)Nc1ccc(S(N)(=O)=O)cc1, the Potency is reported as “inactive”.
For OCCCC1CCCCC1, the Potency was “inactive”.
For CC(C)CCCC(C)N (stereo not given), the Potency was “inactive”.
In the case of N[C@H]1CN(c2c(F)cc3c(=O)c(C(=O)O)cn(C4C[C@H]4F)c3c2Cl)CC12CC2 (stereo not given in full), the Potency is reported as “inactive”.
With COC(=O)CCSCCC(=O)OC the Potency was “inactive”.
With O=C(O)Cc1ccc(CCNS(=O)(=O)c2ccc(Cl)cc2)cc1 the Potency was “inactive”.
For CCSC(=O)N(CC(C)C)CC(C)C, the Potency was “inactive”.
For COc1cc(C(=O)N2CCCCCCC2)cc(OC)c1OC, the Potency was “inactive”.
With c1ccc([C@H]2CN3CCSC3=N2)cc1 the Potency was “inactive”.
With NC(CSCC(=O)O)C(=O)O (stereo not given) the Potency was “inactive”.
For CC(=O)OCC(=O)[C@@]1(O)CC[C@H]2[C@@H]3CCC4=CC(=O)CC[C@]4(C)[C@H]3C(=O)C[C@@]21C, the Potency was “inactive”.
In the case of Cc1cnc(NS(=O)(=O)c2ccc(N)cc2)nc1, the Potency is reported as “inactive”.
In the case of O=C(O)CCCc1ccccc1, the Potency is reported as “inactive”.
With CC(C)(C)NCCNC(C)(C)C the Potency was “inactive”.
With COC(=O)NN the Potency was “inactive”.
In the case of N=c1nc(N2CCCCC2)cc(N)n1O, the Potency is reported as “inactive”.
In the case of CCCCC(CC)COC(=O)c1ccccc1O (stereo not given), the Potency is reported as “inactive”.
Potency is the fitted concentration of half-maximal effect.
